These results are taken from PubChem BioAssay (NCI).

Assay in all cases: NCI-60 one-dose screen, 48 h (100 = growth as untreated, 0 = no growth, -100 = all killed)
Holding throughout (conditions): 10 µM unless noted

Assay [1] concerns NCI-H23 lung.
Assay [2] has as its system NCI-H226 lung.
Assay [3] concerns NCI-H322M lung.
For assay [4], the system named is HOP-62 NSCLC.
For assay [5], the system named is NCI-H460 lung.
The subject of assay [6] is HOP-92 NSCLC.
For assay [7], the system named is NCI-H522 lung.
Assay [8] relates to A549/ATCC NSCLC.
The subject of assay [9] is 786-0 renal.
For assay [10], the system named is COLO 205 colon.

About 83,000 compounds went through this panel and 20% of them were active in at least one assay; those are over-represented in the sample as a whole.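 Single-concentration screen, 48 h exposure, 96-well plates. Endpoint: percent growth. Below 10 = active.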 Values without a mark were called inactive. Active and inactive are the calls of the source.

Consider `C#C[C@@]1(O)[C@@H](CO)O[C@@H](n2cc(Br)c3c(Cl)ccnc32)[C@@H]1O`, for which the growth in [1] is 31.9%; in [2], 47.2%; in [3] it was 11.7%; in assay [4], 36.4%; in assay [5], 45%; in assay [6], -60.5% (active). In addition, the growth was 32% in assay [7], 46.2% in [8], 33.5% in assay [9] and 17.2% in assay [10].
For `Nc1nccc2c1ccn2-c1ccc(NC(=O)c2ccc(N3CCOCC3)c(C(F)(F)F)c2)cc1`, the growth was 33% in assay [1]; 63.1% in assay [2]; 38.9% in assay [3]; -43% (active) in assay [4]; 1.76% (active) in assay [5]; -25% (active) in assay [6]. The growth is 23.1% in assay [7], 11.9% in [8], -45.5% (active) in assay [9] and -54.7% (active) in assay [10].
`COc1ccc(-c2nn(-c3cccc(Cl)c3)cc2-c2cc(-c3ccc(Br)cc3)[nH]c(=O)c2C#N)cc1`: the growth in assay [1] is 86.8%; in assay [2], 84%; in assay [3] it was 83.9%; in assay [4] it was 93.8%; in [5] it was 48.9%; in assay [6] it was 82.1%. Further, the growth is 74.7% in assay [7], 68.2% in [8], 102% in assay [9] and 104% in assay [10].
For `O=C1CN(CCN2CC(=O)NC(=O)C2)CC(=O)N1`, the growth in assay [1] was 95.9%; in [2], 94.7%; in assay [3], 84.3%; in assay [4] it was 93.4%; in [5], 117%; in assay [6], 72.3%. Also, the growth in assay [7] was 97.1%; in assay [8] it was 101%; in [9] it was 97.1%; in assay [10] it was 118%.
For `O=S1(=O)N(CCNc2nccc(-c3c(-c4cccc(O)c4)nc4sccn34)n2)CCN1Cc1ccccc1`, the growth in assay [1] is 84.1%; in assay [2], 71.2%; in assay [3], 101%; in assay [4] it was 143%; in assay [5], 42%; in assay [6] it was 119%. For the same compound, the growth is 52.1% in assay [7], 65.2% in assay [8], 78.3% in [9] and 46.4% in assay [10].
Consider `CCOc1ccccc1C(=O)N1CCN(c2cc(Cl)cc(Cl)c2)CC1`, for which the growth in [1] was 24.3%; in [2] it was 65.6%; in [3], 35%; in assay [4], 27.1%; in [5] it was 5.68% (active); in assay [6], 18.2%. Moreover, the growth in [7] was -6.41% (active); in [8], 19.3%; in assay [9], 14.5%; in assay [10], -65.9% (active).
With `Cc1c(NC(=O)c2sc3nc4c(cc3c2N)CN(Cc2ccccc2)CC4)cccc1C(F)(F)F`, the growth in [1] is 72.7%; in [2] it was 65.7%; in assay [3], 73.1%; in [4], 35.9%; in assay [5], 18.7%; in [6], 77.1%. The growth in assay [7] is 10.4%; in [8], 53.7%; in assay [9], 84.4%; in [10], 21.6%.
`CC(C)CNCC(=O)Nc1ccc(Cc2ccc(NC(=O)CNCC(C)C)cc2)cc1`: the growth is 84% in assay [1]; 68.6% in assay [2]; 78.2% in assay [3]; 59.1% in assay [4]; 43.1% in assay [5]; 38.4% in assay [6]. In addition, the growth in assay [7] is 48.3%; in assay [8] it was 65%; in assay [9] it was 42.8%; in [10], 53.8%.
For the compound `C=CC(=O)Nc1cccc(Nc2nc(Nc3ccc(OCCOC(F)F)cc3)ncc2F)c1`, the growth in assay [1] was 75.2%; in [2], 22.5%; in [3], 10.3%; in assay [4], 29.1%; in assay [5], 37.4%; in assay [6], -0.338% (active). The growth in assay [7] is -7.77% (active); in assay [8], 30.9%; in assay [9], 20%; in assay [10], 63.5%.
Regarding `COC(=O)c1ccc(NC(N)=NCC(C)(C)COc2ccc(C(F)(F)F)cc2)nc1`, the growth in [1] was 33.6%; in [2] it was 50.7%; in assay [3], 65.9%; in assay [4], 76.6%; in assay [5], 38.8%; in [6], 47.1%. Further, the growth in assay [7] was 37.2%; in [8] it was 56.1%; in assay [9], 70.9%; in assay [10], -76.7% (active).
`Cc1cc2nc(-c3c(N)ncc(C#N)c3-c3ccc(Cl)cc3)[nH]c2cc1C`: the growth in assay [1] was 50%; in [2], 91.7%; in [3], 81.1%; in [4] it was 83.5%; in [5], 43.2%; in assay [6] it was 10.6%. In addition, the growth in assay [7] is 41.2%; in assay [8], 36.4%; in assay [9], 75.1%; in [10], 67.4%.
As for `O=[N+]([O-])c1cccc2cc(S(=O)(=O)O)ccc12`, the growth in assay [1] was 105%; in [2], 103%; in [3], 107%; in [4], 98.8%; in assay [5], 110%; in assay [6], 85%. The growth in [7] is 83.8%; in assay [8], 74.2%; in assay [9] it was 100%; in assay [10] it was 105%.
For the compound `O=[N+]([O-])c1ccc(NS(=O)(=O)c2cc(Cl)ccc2Cl)c2ccccc12`, the growth in [1] was 32.5%; in assay [2], 65.7%; in assay [3], 68.4%; in assay [4], 65.7%; in assay [5], 46.6%; in assay [6], 8.11% (active). The growth in assay [7] is 10.1%; in assay [8], 89.5%; in assay [9], 62.9%; in assay [10], 73.6%.
Take `COc1cc(NC(=O)C#Cc2ccccc2)c(OC)cc1Cl`: the growth in assay [1] was 57.8%; in assay [2] it was 64.7%; in assay [3], 93.2%; in assay [4] it was 77.6%; in assay [5], 17.8%; in assay [6] it was 78.5%. Besides, the growth in assay [7] was 39.2%; in assay [8] it was 59.5%; in assay [9], 35.1%; in assay [10], 64.6%.
Regarding `CC(C(C(=O)N1CCCCC1)N1CCCCC1)N1CCCCC1` (stereo not given), the growth in assay [1] was 107%; in [2] it was 109%; in assay [3], 119%; in [4], 96.7%; in [5] it was 114%; in assay [6] it was 112%. For the same compound, the growth was 93.1% in assay [7], 94% in assay [8], 108% in assay [9] and 118% in assay [10].
With `CCOC(=O)n1cnc2c(Cl)ncnc21`, the growth was 245% in assay [1]; 113% in [2]; 109% in [3]; 136% in [4]; 108% in assay [5]; 95.1% in assay [6]. The growth in [7] is 108%; in assay [8], 103%; in [9], 159%; in [10] it was 98.9%.
For the compound `CCC1S/C(=N\N=C(/C)c2ccco2)N(c2ccccc2)C1=O` (stereo not given), the growth is 98.8% in assay [1]; 122% in assay [2]; 66.8% in assay [3]; 106% in assay [4]; 93.8% in assay [5]; 40.6% in assay [6]. Further, the growth in [7] was 74.7%; in assay [8], 104%; in [9], 96.9%; in assay [10], 117%.
Regarding `Nc1ncnc2c1c(-c1ccc(Oc3ccccc3)cc1)nn2C[C@H]1SSC[C@@H]1O`, the growth was 53.2% in [1]; 22.9% in assay [2]; 46.9% in [3]; 49.7% in assay [4]; 22% in [5]; -2.99% (active) in assay [6]. In addition, the growth in [7] is -3.56% (active); in [8], 31%; in assay [9] it was 66.2%; in assay [10], 6.71% (active).
Regarding `CCc1c(C)c2cc3c(c(C)c2oc1=O)OCC(=O)N3`, the growth in assay [1] is 63.5%; in [2], 52.4%; in assay [3] it was 60.7%; in [4] it was 73.5%; in assay [5], 43.2%; in assay [6] it was 50.7%. Further, the growth was 58.2% in assay [7], 47% in assay [8], 48.2% in [9] and 83% in [10].
Take `c1cncc(-c2nc3ccccc3[nH]2)c1`: the growth in assay [1] is 84.4%; in assay [2] it was 92.7%; in assay [3], 101%; in assay [4] it was 83.2%; in [5], 105%; in assay [6], 103%. Further, the growth in assay [7] is 99.8%; in assay [8], 93.9%; in assay [9], 107%; in assay [10] it was 89.1%.
Consider `O=c1c2ccccc2[nH]n1Cc1ccc2c(c1)OCO2`, for which the growth in assay [1] is 106%; in assay [2], 92.6%; in assay [3] it was 97.6%; in assay [4] it was 97.1%; in [5] it was 0.543% (active); in [6], 90.2%. The growth was 99.4% in assay [7], 99.6% in [8], 93.3% in assay [9] and 116% in assay [10].
As to `CCCCNc1cc(C(=O)O)cc(S(N)(=O)=O)c1Oc1ccccc1`, the growth in [1] was 102%; in assay [2], 91%; in assay [3], 101%; in assay [4], 101%; in assay [5], 104%; in assay [6], 81%. In addition, the growth in assay [7] was 102%; in [8] it was 105%; in assay [9], 103%; in assay [10], 98.6%.
Turning to `OCCOCC(F)(F)F`, the growth is 104% in assay [1]; 105% in assay [2]; 97.8% in assay [3]; 111% in assay [4]; 108% in assay [5]; 94.9% in assay [6]. For the same compound, the growth is 110% in assay [7], 113% in assay [8], 113% in [9] and 112% in [10].
Turning to `CCC1(C(N)=O)CC2C=CC1CC2` (stereo not given), the growth was 249% in assay [1]; 109% in [2]; 114% in assay [3]; 136% in assay [4]; 113% in [5]; 94.1% in [6]. The growth was 99.1% in assay [7], 102% in assay [8], 171% in [9] and 94.8% in assay [10].
Consider `O=C(Nc1ccc(-n2cc(-c3ccncc3)c(-c3ccc(O)c(Cl)c3)n2)cc1)c1ccc(Cl)c(C(F)(F)F)c1`, for which the growth in assay [1] is 29.9%; in assay [2], 79.6%; in [3], 54.6%; in assay [4], 33.6%; in [5], 8.06% (active); in [6], -3.55% (active). In addition, the growth in [7] was 24.3%; in [8], 28.4%; in assay [9] it was -30.9% (active); in assay [10], 57.8%.
In the case of `Cc1cccc[n+]1CCC[n+]1ccccc1C`, the growth in [1] was 99.8%; in assay [2], 98.4%; in assay [3], 109%; in assay [4], 84.9%; in assay [5], 106%; in [6], 86%. The growth was 88.1% in [7], 95.7% in [8], 84.2% in assay [9] and 91.1% in [10].
For `COc1ccc(/C=C/C(=O)c2ccc(Oc3ncnc4ccccc34)cc2)cc1OC`, the growth is 81.9% in assay [1]; 80.2% in assay [2]; 76.1% in assay [3]; 87.7% in [4]; 88.4% in assay [5]; 84.6% in assay [6]. Further, the growth in [7] was 53.5%; in assay [8], 59.2%; in assay [9], 82.4%; in [10], 85.4%.
